# PubChem BioAssay (Tox21)
# Values joined by “and” are separate entries in the source; they are usually repeats but may differ in a detail not shown here. Equal values may be shown once. Values without a mark were called inactive. Inconclusive results are not listed. A call without a number means that no potency is given here. Active and inactive are the calls of the source. Calls follow the shape of the dose curve; as a rule, active = well fitted curve in the direction sought with a large enough effect in the repeat runs; inconclusive = weak or mixed curves; inactive = no such curve, though single readings can be large; an effect the other way counts as inactive or inconclusive.
# How the values were obtained:
# [1] = A CellTox Green Cytotoxicity Assay to monitor cytotoxicity in HEK293 cells - 40 hour (AID 1224871); also: nearly all actives have a fitted effect of over 45% in size; also: potency is read from the fitted curve at half-maximal effect
# Summary of the method: (§1)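 Real-time, in one plate: 600 HEK293 cells/well with dead-cell DNA dye, pinned compound after 5 h, 37 C incubation over 40 h; viable cells give no appreciable fluorescence.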
# [2] = qHTS RealTime-Glo MT Cell Viability Assay in HEK293 cells - 16 hour (AID 1224872); also: nearly all actives have a fitted effect of over 50% in size; also: potency is read from the fitted curve at half-maximal effect
# Summary of the method: (§2)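 Cells + reagent dispensed (600 cells/well, HEK293) → 5 h at 37 C/5% CO2 → 23 nL compound in DMSO pinned → 40 h at 37 C → luminescence read at 0, 8, 16, 24, 32, 40 h.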
# [3] = qHTS RealTime-Glo MT Cell Viability Assay in HepG2 cells - 8 hour (AID 1224873); also: nearly all actives have a fitted effect of over 55% in size
# Summary of the method: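 HepG2 cells (600/well) mixed with RealTime-Glo MT reagent, settled 5 h at 37 C/5% CO2 before compound addition. Nonlytic NanoLuc luminescence from viable-cell prosubstrate reduction read repeatedly during 40 h treatment at 37 C.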
# [4] = qHTS RealTime-Glo MT Cell Viability Assay in HEK293 cells - 40 hour (AID 1224874); conditions: RealTime-Glo luminescence; max response: hits give low values; also: nearly all actives have a fitted effect of over 50% in size; also: potency is read from the fitted curve at half-maximal effect
# Summary of the method: (§3)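 Kinetic, non-lysing viability readout. Seed HEK293 (600/well) with reagent, incubate 5 h at 37 C/5% CO2, pin 23 nL compound in DMSO, incubate at 37 C, read luminescence at 0, 8, 16, 24, 32, 40 h.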
# [5] = A CellTox Green Cytotoxicity Assay to monitor cytotoxicity in HEK293 cells - 24 hour (AID 1224875); also: series mostly up to about 77 µM; nearly all actives have a fitted effect of over 45% in size
# Summary of the method: as §1
# [6] = A CellTox Green Cytotoxicity Assay to monitor cytotoxicity in HepG2 cells - 16 hour (AID 1224876); also: nearly all actives have a fitted effect of over 45% in size
# Summary of the method: (§4)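 Cytotoxicity was tracked as dead-cell DNA fluorescence in HepG2 cells treated with test compounds at 37 C; each time-point value comes from one kinetic series spanning 0, 8, 16, 24, 32 and 40 h.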
# [7] = A CellTox Green Cytotoxicity Assay to monitor cytotoxicity in HepG2 cells - 24 hour (AID 1224878); also: nearly all actives have a fitted effect of over 45% in size
# Summary of the method: as §4
# [8] = A CellTox Green Cytotoxicity Assay to monitor cytotoxicity in HepG2 cells - 40 hour (AID 1224879); also: nearly all actives have a fitted effect of over 40% in size; also: potency is read from the fitted curve at half-maximal effect
# Summary of the method: as §4
# [9] = qHTS RealTime-Glo MT Cell Viability Assay in HEK293 cells - 0 hour (AID 1224880)
# Summary of the method: as §3
# [10] = A CellTox Green Cytotoxicity Assay to monitor cytotoxicity in HEK293 cells - 32 hour (AID 1224881); also: nearly all actives have a fitted effect of over 40% in size; also: potency is read from the fitted curve at half-maximal effect
# Summary of the method: as §1
# [11] = A CellTox Green Cytotoxicity Assay to monitor cytotoxicity in HepG2 cells - 0 hour (AID 1224882); also: nearly all actives have a fitted effect of over 35% in size
# Summary of the method: as §4
# [12] = A CellTox Green Cytotoxicity Assay to monitor cytotoxicity in HepG2 cells - 32 hour (AID 1224883); also: nearly all actives have a fitted effect of over 50% in size; also: potency is read from the fitted curve at half-maximal effect
# Summary of the method: as §4
# [13] = A CellTox Green Cytotoxicity Assay to monitor cytotoxicity in HEK293 cells - 8 hour (AID 1224884); also: nearly all actives have a fitted effect of over 35% in size
# Summary of the method: as §1
# [14] = qHTS RealTime-Glo MT Cell Viability Assay in HepG2 cells - 16 hour (AID 1224885); also: nearly all actives have a fitted effect of over 50% in size
# Summary of the method: (§5)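 Real-time, nonlytic viability: 600 HepG2 cells/well mixed with NanoLuc enzyme plus prosubstrate; 5 h settle, compound (DMSO) added by pintool; luminescence monitored over 40 h at 37 C.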
# [15] = qHTS RealTime-Glo MT Cell Viability Assay in HEK293 cells - 24 hour (AID 1224886); also: nearly all actives have a fitted effect of over 50% in size; also: potency is read from the fitted curve at half-maximal effect
# Summary of the method: as §2
# [16] = A CellTox Green Cytotoxicity Assay to monitor cytotoxicity in HEK293 cells - 16 hour (AID 1224888); also: nearly all actives have a fitted effect of over 35% in size
# Summary of the method: as §1
# [17] = qHTS RealTime-Glo MT Cell Viability Assay in HepG2 cells - 0 hour (AID 1224889); also: nearly all actives have a fitted effect of over 50% in size
# Summary of the method: as §5
# [18] = A CellTox Green Cytotoxicity Assay to monitor cytotoxicity in HepG2 cells - 8 hour (AID 1224890); also: nearly all actives have a fitted effect of over 45% in size
# Summary of the method: as §4
# [19] = qHTS RealTime-Glo MT Cell Viability Assay in HepG2 cells - 32 hour (AID 1224877); also: nearly all actives have a fitted effect of over 55% in size
# Summary of the method: as §5
# [20] = qHTS RealTime-Glo MT Cell Viability Assay in HEK293 cells - 8 hour (AID 1224887); also: nearly all actives have a fitted effect of over 50% in size; also: potency is read from the fitted curve at half-maximal effect
# Summary of the method: as §3
compound,measurement,setting,value
CCCN(CCC)c1c([N+](=O)[O-])cc(S(C)(=O)=O)cc1[N+](=O)[O-],Potency,[1],inactive
same,Potency,[2],15.5 µM (active)
same,Potency,[3],inactive
same,Potency,[4],15.5 µM (active)
same,Potency,[5],inactive
same,Potency,[6],inactive
same,Potency,[7],inactive
same,Potency,[8],inactive
same,Potency,[9],inactive
same,Potency,[10],inactive
same,Potency,[11],inactive
same,Potency,[12],inactive
same,Potency,[13],inactive
same,Potency,[14],inactive
same,Potency,[15],13.8 µM (active)
same,Potency,[16],inactive
same,Potency,[17],inactive
same,Potency,[18],inactive
CC(=O)[C@H]1CC[C@H]2[C@@H]3CC[C@H]4C[C@](C)(O)CC[C@]4(C)[C@H]3CC[C@]12C,Potency,[1],inactive
same,Potency,[2],inactive
same,max response,[4],-9.18%
same,Potency,[5],inactive
same,Potency,[6],inactive
same,Potency,[19],inactive
same,Potency,[7],inactive
same,Potency,[8],inactive
same,Potency,[9],inactive
same,Potency,[10],inactive
same,Potency,[11],inactive
same,Potency,[12],inactive
same,Potency,[13],inactive
same,Potency,[14],inactive
same,Potency,[15],inactive
same,Potency,[20],inactive
same,Potency,[16],inactive
same,Potency,[17],inactive
same,Potency,[18],inactive
Sc1ccccc1Cl,Potency,[1],inactive
same,Potency,[2],inactive
same,Potency,[3],inactive
same,max response,[4],-1.55%
same,Potency,[5],inactive
same,Potency,[19],inactive
same,Potency,[8],inactive
same,Potency,[9],inactive
same,Potency,[10],inactive
same,Potency,[13],inactive
same,Potency,[14],inactive
same,Potency,[15],inactive
same,Potency,[20],inactive
same,Potency,[16],inactive
same,Potency,[17],inactive
CNC(C)Cc1ccccc1OC (centres undefined),Potency,[1],inactive
same,Potency,[2],inactive
same,Potency,[3],inactive
same,max response,[4],1.99%
same,Potency,[5],inactive
same,Potency,[7],inactive
same,Potency,[8],inactive
same,Potency,[9],inactive
same,Potency,[10],inactive
same,Potency,[11],inactive
same,Potency,[12],inactive
same,Potency,[13],inactive
same,Potency,[14],inactive
same,Potency,[15],inactive
same,Potency,[20],inactive
same,Potency,[16],inactive
same,Potency,[17],inactive
CCOP(O)OCC,Potency,[1],inactive
same,Potency,[2],inactive
same,max response,[4],0.744%
same,Potency,[5],inactive
same,Potency,[6],inactive
same,Potency,[19],inactive
same,Potency,[7],inactive
same,Potency,[8],inactive
same,Potency,[9],inactive
same,Potency,[10],inactive
same,Potency,[11],inactive
same,Potency,[12],inactive
same,Potency,[13],inactive
same,Potency,[14],inactive
same,Potency,[15],inactive
same,Potency,[20],inactive
same,Potency,[16],inactive
NCCCNCCCN,Potency,[1],62.6 µM (active)
same,Potency,[2],inactive
same,Potency,[3],inactive
same,max response,[4],-7.03%
same,Potency,[6],inactive
same,Potency,[19],inactive
same,Potency,[7],inactive
same,Potency,[8],inactive
same,Potency,[9],inactive
same,Potency,[10],62.6 µM (active)
same,Potency,[11],inactive
same,Potency,[12],inactive
same,Potency,[14],inactive
same,Potency,[15],inactive
same,Potency,[20],inactive
C[C@@H]1CC[C@H]2[C@@H](C)C(=O)O[C@@H]3O[C@@]4(C)CC[C@@H]1[C@]32OO4,Potency,[1],inactive
same,Potency,[2],inactive
same,max response,[4],-5.45%
same,Potency,[5],inactive
same,Potency,[6],inactive
same,Potency,[19],inactive
same,Potency,[7],inactive
same,Potency,[8],inactive
same,Potency,[9],inactive
same,Potency,[10],inactive
same,Potency,[11],inactive
same,Potency,[12],inactive
same,Potency,[13],inactive
same,Potency,[14],inactive
same,Potency,[15],inactive
same,Potency,[20],inactive
same,Potency,[16],inactive
same,Potency,[17],inactive
same,Potency,[18],inactive
CCOP(=O)(OCC)SCCSCC,Potency,[1],inactive
same,Potency,[2],inactive
same,Potency,[3],inactive
same,max response,[4],0.908% and 6.69%
same,Potency,[5],inactive
same,Potency,[6],inactive
same,Potency,[7],inactive
same,Potency,[8],inactive
same,Potency,[9],inactive
same,Potency,[10],inactive
same,Potency,[11],inactive
same,Potency,[12],inactive
same,Potency,[13],inactive
same,Potency,[14],inactive
same,Potency,[15],inactive
same,Potency,[20],inactive
same,Potency,[16],inactive
same,Potency,[18],inactive
O=S(=O)(Cl)c1ccccc1,Potency,[1],inactive
same,Potency,[2],inactive
same,Potency,[3],inactive
same,max response,[4],11.8%
same,Potency,[5],inactive
same,Potency,[6],inactive
same,Potency,[7],inactive
same,Potency,[8],inactive
same,Potency,[9],inactive
same,Potency,[10],inactive
same,Potency,[11],inactive
same,Potency,[12],inactive
same,Potency,[13],inactive
same,Potency,[14],inactive
same,Potency,[15],inactive
same,Potency,[20],inactive
same,Potency,[16],inactive
same,Potency,[18],inactive
CCC(COC(=O)c1cc(OC)c(OC)c(OC)c1)(c1ccccc1)N(C)C (centres undefined),Potency,[1],inactive
same,Potency,[2],26.8 µM (active)
same,Potency,[3],inactive
same,Potency,[5],inactive
same,Potency,[6],inactive
same,Potency,[19],inactive
same,Potency,[7],inactive
same,Potency,[8],inactive
same,Potency,[9],inactive
same,Potency,[10],inactive
same,Potency,[11],inactive
same,Potency,[12],inactive
same,Potency,[13],inactive
same,Potency,[14],inactive
same,Potency,[20],26.8 µM (active)
same,Potency,[16],inactive
same,Potency,[18],inactive
N#CCc1ccccc1,Potency,[1],inactive
same,Potency,[2],inactive
same,Potency,[3],inactive
same,max response,[4],2.97%
same,Potency,[5],inactive
same,Potency,[6],inactive
same,Potency,[7],inactive
same,Potency,[8],inactive
same,Potency,[9],inactive
same,Potency,[10],inactive
same,Potency,[11],inactive
same,Potency,[12],inactive
same,Potency,[14],inactive
same,Potency,[15],inactive
same,Potency,[20],inactive
same,Potency,[16],inactive
COc1cc(CC(C)N)cc2c1OCO2 (centres undefined),Potency,[1],inactive
same,Potency,[2],inactive
same,max response,[4],-17.7%
same,Potency,[5],inactive
same,Potency,[6],inactive
same,Potency,[19],inactive
same,Potency,[7],inactive
same,Potency,[8],inactive
same,Potency,[9],inactive
same,Potency,[10],inactive
same,Potency,[11],inactive
same,Potency,[12],inactive
same,Potency,[13],inactive
same,Potency,[14],inactive
same,Potency,[15],inactive
same,Potency,[20],inactive
same,Potency,[16],inactive
same,Potency,[17],inactive
Clc1ccc(C2(Cn3cncn3)CC(Br)CO2)c(Cl)c1 (centres undefined),Potency,[1],inactive
same,Potency,[2],24.4 µM (active)
same,Potency,[3],inactive
same,Potency,[4],21.7 µM (active)
same,Potency,[6],inactive
same,Potency,[19],inactive
same,Potency,[8],38.7 µM (active)
same,Potency,[9],inactive
same,Potency,[10],inactive
same,Potency,[11],inactive
same,Potency,[12],34.5 µM (active)
same,Potency,[13],inactive
same,Potency,[15],27.4 µM (active)
same,Potency,[16],inactive
same,Potency,[17],inactive
same,Potency,[18],inactive
CC(C)(CCl)C(=O)Cl,Potency,[1],inactive
same,Potency,[2],inactive
same,Potency,[3],inactive
same,max response,[4],0.815%
same,Potency,[5],inactive
same,Potency,[6],inactive
same,Potency,[7],inactive
same,Potency,[8],inactive
same,Potency,[9],inactive
same,Potency,[10],inactive
same,Potency,[11],inactive
same,Potency,[12],inactive
same,Potency,[14],inactive
same,Potency,[15],inactive
same,Potency,[20],inactive
same,Potency,[16],inactive
same,Potency,[17],inactive
same,Potency,[18],inactive
C=CC(=O)OCC(C)C,Potency,[1],inactive
same,Potency,[2],inactive
same,Potency,[3],inactive
same,max response,[4],15.8%
same,Potency,[5],inactive
same,Potency,[6],inactive
same,Potency,[7],inactive
same,Potency,[8],inactive
same,Potency,[9],inactive
same,Potency,[10],inactive
same,Potency,[11],inactive
same,Potency,[12],inactive
same,Potency,[14],inactive
same,Potency,[15],inactive
same,Potency,[20],inactive
same,Potency,[16],inactive
same,Potency,[17],inactive
same,Potency,[18],inactive
